Measurements published in paper PMC7826789 (International Journal of Molecular Sciences, 2021).

Experiments:
Details in all cases: Compound Concentration (nM):1000
[1] = system: KIT-autoinhibited
[2] = system: KIT
[3] = system: LATS1
[4] = system: LATS2
[5] = system: LCK
[6] = system: LIMK1
[7] = system: LIMK2
[8] = system: T1, LKB1
T1 construct: gene STK11

[9] = system: T2, LOK
T2 construct: gene STK10

[10] = system: LRRK2(G2019S)
[11] = system: LRRK2
[12] = system: LTK
[13] = system: LYN
[14] = system: T3, LZK
T3 construct: gene MAP3K13

[15] = system: MAK
[16] = system: MAP3K15
[17] = system: MAP3K1
[18] = system: MAP3K2
[19] = system: MAP3K3
[20] = system: MAP3K4
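Further: KINOMEscan scanMAX binding as percent activity remaining versus control; lower means stronger binding.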

SMILES	Percent Control [1] [%]	Percent Control [2] [%]	Percent Control [3] [%]	Percent Control [4] [%]	Percent Control [5] [%]	Percent Control [6] [%]	Percent Control [7] [%]	Percent Control [8] [%]	Percent Control [9] [%]	Percent Control [10] [%]	Percent Control [11] [%]	Percent Control [12] [%]	Percent Control [13] [%]	Percent Control [14] [%]	Percent Control [15] [%]	Percent Control [16] [%]	Percent Control [17] [%]	Percent Control [18] [%]	Percent Control [19] [%]	Percent Control [20] [%]
CN1CCN(C(=O)c2ccc(NC(=O)Nc3ccc(N(C)c4ccnc(Nc5ccc(CS(C)(=O)=O)cc5)n4)cc3)cc2)CC1.Cl [GW830263A]	35	0	68	59	85	61	43	76	0.4	71	74	85	71	70	64	86	83	38	57	4
CCn1c(-c2nonc2N)nc2c(C#CC(C)(C)O)nc(OCCNC)cc21.Cl [GSK949675]	100	100	65	11	100	100	100	70	100	100	100	100	100	91	100	100	100	6.9	28	100
CCS(=O)(=O)c1ccc(OC)c(Nc2ncc(-c3cccc(F)c3)o2)c1 [GW621970X]	14	13	94	100	25	100	100	100	100	100	90	100	36	100	100	95	80	100	100	100
COc1cc(C)c(N(C)C(=O)CN(C)C)cc1Nc1nc(Nc2cccc(F)c2C(N)=O)c2cc[nH]c2n1 [GSK2219385]	100	100	100	80	100	100	96	83	100	8.8	11	74	100	80	100	98	83	93	67	90
NS(=O)(=O)c1ccc(N/N=C2\C(=O)Nc3ccc(C(=O)NCc4ccncc4)cc32)cc1 [GW300657X]	99	87	100	67	100	100	90	100	100	89	69	100	81	72	100	80	67	87	72	99
CC1=C(C(=O)Nc2ccc3[nH]ncc3c2)C(c2ccc3ccccc3c2)CC(=O)N1 (stereo not shown) [GSK270822A]	100	80	66	7	33	100	88	100	100	77	100	100	66	72	100	73	68	60	84	100
Cl.O=C(Nc1ccc(Oc2ccc3[nH]c(NC(=O)c4ccco4)nc3c2)cc1)Nc1cc(C(F)(F)F)ccc1F [GW683134A]	83	0.4	100	97	6.3	76	84	87	0.1	66	28	6.2	29	100	100	90	53	100	85	86
Cl.c1ccc(Cc2nc3ccc(Nc4ncnc5ccccc45)cc3[nH]2)cc1 [GR269666A]	100	94	100	100	88	100	100	100	100	100	100	100	93	100	100	100	100	100	100	100
COc1cc2ncn(-c3cc(O[C@H](C)c4ccccc4Cl)c(C(N)=O)s3)c2cc1OC [GSK237701A]	100	49	99	86	52	100	54	75	0.3	69	70	26	81	70	100	100	2.6	84	83	100
NS(=O)(=O)c1ccc(N/N=C2\C(=O)Nc3ccc(C(=O)NCCc4c[nH]cn4)cc32)cc1 [GW300660X]	93	100	100	100	100	100	100	100	100	71	78	100	100	100	100	100	47	82	96	100
COc1cc(C=NNc2ncnc3c2cnn3-c2ccccc2)ccc1O [GW513184X]	100	42	90	100	34	100	100	69	100	100	100	100	74	98	78	100	100	99	73	100
CC(C)COC(=O)c1ccc2c(c1)/C(=C/Nc1ccc(S(N)(=O)=O)cc1)C(=O)N2 [GW416981X]	85	100	100	91	100	100	100	100	100	36	56	100	100	100	100	100	67	66	90	100
COc1ccc(COc2ccc(Cc3cnc(N)nc3N)cc2OC)cc1 [GW632580X]	91	95	100	100	87	79	91	100	88	95	83	86	100	77	89	95	65	97	91	90
Cc1cc(O)cc(C)c1/C=C/c1cncc(C(N)=O)c1 [GW435821X]	77	2.1	100	96	25	100	100	100	100	74	81	100	38	100	100	100	65	79	59	100
NS(=O)(=O)c1ccc(Nc2ncc(-c3ccccc3)o2)cc1 [GW572399X]	31	30	100	100	100	100	100	87	100	78	76	100	100	100	100	99	59	87	100	100
COc1cccc(-n2ncc3c(N/N=C/c4ccncc4)ncnc32)c1 [GW784752X]	100	91	100	100	35	99	100	100	100	96	91	100	58	100	100	97	70	100	84	89
CC1=C(C(=O)Nc2ccc3[nH]ncc3c2)C(c2ccc(Cl)c(Cl)c2)CC(=O)N1 (stereo not shown) [GSK299115A]	100	100	60	1.5	80	94	63	100	71	100	96	84	100	79	100	84	76	85	85	100
COc1ccc2c(-c3ccnc(Nc4cccc(OC(F)(F)F)c4)n3)cnn2n1 [GW810372X]	81	86	100	91	100	94	100	100	100	86	72	100	100	100	100	100	70	96	90	71
Nc1ncnc2occ(-c3ccc(NC(=O)Nc4cc(C(F)(F)F)ccc4F)cc3)c12 [GW770249X]	31	0	100	91	25	100	94	83	0.4	81	77	4.5	29	100	100	100	51	91	91	94
NS(=O)(=O)c1ccc(N/N=C2\C(=O)Nc3ccc(Cl)cc32)cc1 [GW280670X]	42	90	100	98	96	100	100	100	100	70	72	100	90	100	100	100	63	100	100	100
